NS1 function inh – influenza NS1 inhibition | Potency, µM (top dose mostly 46.1 µM), inactives show at the highest dose activity, positive = more growth | 270,000 tested, 0.4% active; calls by dose curve; note: potency is the fitted concentration of half-maximal effect; actives are rising curves; nearly all actives have a fitted effect of over 50% in size
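Growth recovery, yeast-based: influenza A NS1 expressed in S. cerevisiae causes slow growth, and suppressors are detected by OD600. The parent strain without NS1 is used as positive control.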
Cycloheximide cs – counter-screen hit for Shiga toxin inhibitors, cycloheximide. cell reporter, cycloheximide protein synthesis inhibition counterscreen. max response, %. 300,000 tested, 12% active; in the data active = max response mostly above about 13%, no sharp cut-off; inactive = mostly below about 14%; note: read at 38.3 µM for the half of the compounds with a filed dose; 0% is about no effect
Pf growth 48h – inhibits P. falciparum growth in the first generation, 48 h | AID 504832 | P. falciparum luciferase growth in erythrocytes, 48 h | 310,000 tested, 5.9% active | Potency, µM (highest dose often 28.7 µM), without a hit: top-dose activity change, negative = inhibition, most hits filed as inhibitors; note: potency is the fitted concentration of half-maximal effect; % is set by controls: 0 for no effect and ±100 for the full control effect
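Growth was read as firefly luciferase luminescence after a 48 h, 37 C, 5% CO2 exposure of compounds to reporter-bearing P. falciparum cultures (0.1% parasitemia, 2% hematocrit final) in Albumax-supplemented RPMI 1640.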
Shiga toxin inh – blocks Shiga toxin action in Vero cells. Vero cells, Shiga toxin protein synthesis inhibition reporter. 290,000 tested, 9.2% active. inhibition, % at 38.7 µM; in the data active = inhibition mostly above about 28%, no sharp cut-off; inactive = mostly below about 43%; note: 0% is about no effect
Pf growth 96h – P. falciparum growth inhibition at 96 hour, primary screen for plastid delayed-death inhibitors | P. falciparum luciferase reporter growth, 96 h | Potency, µM (doses to about 28.7 µM), without a hit: top-dose activity change, negative = inhibition, hits mostly inhibitors | 320,000 tested, 6.9% active | AID 504834; note: potency is the fitted concentration of half-maximal effect; % is set by controls: 0 for no effect and ±100 for the full control effect
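Delayed-death screen, second-generation endpoint: infected erythrocytes, 2% hematocrit, 0.05% parasitemia final; 96 hours at 37 C, 5% CO2; luciferase detection reagent; luminescence decrease equals reduced growth.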
Active calls of the source: *; i = inactive; ? = inconclusive; / = not tested or not shown; [ ] = remark or other dose. Compounds with a hit are over-represented: about 21% of the library has one in this group of screens. Unless noted, calls come from the whole dose curve; as a rule, active = well fitted inhibition curve with a large enough effect; inconclusive = small, poorly fitted or top-dose-only effect, or another doubt; inactive = no such curve, though single readings can be large or run the other way.

SMILES	NS1 function inh	Cycloheximide cs	Pf growth 48h	Shiga toxin inh	Pf growth 96h
O=C(NCc1ccccn1)C1CCCN(Cc2cnn(-c3ccccc3)c2-n2cccc2)C1 (centres undefined)	3%	2	?	-17	1%
O=C(CSCCc1ccccn1)Nc1ccccn1	1%	15*	39%	9	5%
CC(OC(=O)c1ccc([N+](=O)[O-])s1)C(=O)Nc1ncc(Cl)cc1Cl (centres undefined)	-12%	-3	-3%	-8	0%
Cc1c(C(=O)Nc2ccc(S(=O)(=O)N(C)C3CCN(C)CC3)cc2)oc2c(Cl)cccc12	/	/	2.9µM*	/	2.6µM*
COc1ccc2nc(SCC(=O)Nc3c(C)cccc3C)[nH]c2c1	6%	11	-1%	-11	-2%
CC(C)Cn1c(C(C)C)nc([N+](=O)[O-])c1Sc1ccc(Cl)cn1	-8%	-3	9.3µM*	-4	9.3µM*
CCN(CC)c1cccc(OCC(=O)N2c3ccccc3CC2C)c1 (centres undefined)	/	/	9.3µM*	/	?
CCC(C(=O)Nc1ccccc1OC)n1c(C(=O)OC)cc2ccsc21 (centres undefined)	-37%	-2	12µM*	4	?
Cn1c(=O)n(CCCOc2ccc(Cl)cc2)c2ccccc21	-11%	19*	-8%	4	176%
COc1ccc(CN(C)C(=O)c2cc(-c3ccccc3)nc3ccc(C)cc23)c(OC)c1OC	-8%	17*	8.3µM*	27	?
CS(=O)(=O)N(CC(=O)NCCSCc1ccccc1)c1ccccc1Cl	-19%	-1	0%	-6	12%
O=C(NCc1ccccc1)NC1CCS(=O)(=O)C1 (centres undefined)	0%	0	9%	37	12%
O=C(c1sc2cccc(F)c2c1Cl)N1CCN(c2ncccn2)CC1	-2%	3	2%	1	?
CCOc1cc(S(=O)(=O)N(CC)CC)ccc1Br	-39%	4	?	-14	-27%
O=S(=O)(c1ccc(OCC(O)CN2CCN(c3ccccc3)CC2)cc1)N1CCOCC1 (centres undefined)	-2%	-3	-14%	-3	6%[5.75 µM]
Cc1ccccc1NC(=O)N1CCC(NC(=O)C2CCCCC2)CC1	-17%	1	-4%	0	-3%
COCCCNS(=O)(=O)c1ccc(S(=O)(=O)N2CCCC2)cc1	4%	2	/	14	-25%
C=CCn1c(SCc2ccc(Cl)cc2)nc2cc(C(=O)N3CCC(C(N)=O)CC3)ccc2c1=O	6%	-6	?	-7	6.6µM*
NC(=O)C1CCN(c2nc(-c3ccccc3[N+](=O)[O-])cs2)CC1	/	/	9%	/	0%
CCCCC(CC)COC(=O)C(C#N)=C(c1ccccc1)c1ccccc1 (centres undefined)	/	-1	2.6µM*	-8	2.6µM*
COc1cccc(NS(=O)(=O)c2ccc3c(c2)N(C(C)=O)CCS3)c1	-3%	-1	6%	-6	?
COC(CNC(=O)c1ccc2c3c(onc13)-c1ccccc1C2=O)OC	-3%	35*	42%	75*	8%
COc1ccc(NC(=O)c2cc3c(Cl)nc4ccccc4c3s2)cc1OC	5%	7	2.1µM*	-12	-2%
CC1CCCN(C(=O)c2ccc(Cl)c(S(=O)(=O)N3CCCCCC3)c2)C1 (centres undefined)	/	/	-4%	/	23%
COc1ccc(NC(=O)CCn2c(=O)c3cccn3c3ccccc32)c(OC)c1	3%	-7	?	-3	12µM*
SMILES	NS1 function inh	Cycloheximide cs	Pf growth 48h	Shiga toxin inh	Pf growth 96h
C/C(N)=C(/C#N)C(=O)CSc1nnc(Nc2cccc(C)c2)s1	-1%	31*	44%	67*	?
CCNC(=S)N1CCN(C(c2ccccc2)c2ccccc2)CC1	-8%	3	13µM*	9	8.3µM*
Cc1ccc(S(=O)(=O)N2CCC(=O)N([C@H](COCc3cccc(C)c3)Cc3ccccc3)CC2)cc1	/	17	/	15	/
Cc1ccnc2nc(C(=O)Nc3ccc4c(c3)OCO4)nn12	-6%	27*	/	75*	-1%
Cc1cc(NC(=O)c2ccc(F)cc2)no1	8%	33*	74%	91*	5%
CC(=O)Nc1ccc(NC(=O)C/C(C)=N/NC(=O)C(=O)Nc2ccc(C)c(Cl)c2)cc1	3%	0	41%	2	35%
COc1ccccc1C(=O)NCCC(=O)Nc1ccc(S(=O)(=O)N2C(C)CCCC2C)cc1 (centres undefined)	/	/	15µM*	/	?
COc1ccc(N=Nc2ccc(O)c3ncccc23)cc1	17%	5	0.59µM*	6	0.52µM*
NC(=O)c1nsc(C(=O)N(c2cccc(F)c2)C(C(=O)NCC2CCCO2)c2ccc3ncccc3c2)c1N (centres undefined)	-3%	-3	?	30	?
Nc1ccccc1SCC(=O)Nc1nc(-c2ccccc2)cs1	-6%	20*	16%	62	?
Cc1ccc(-c2nnc(SCC(=O)Nc3nccs3)n2N)cc1	6%	30*	47%	43*	92%
O=C(NC(=S)NCCN1CCOCC1)c1ccc(Cl)cc1	8%	24*	8%	34	1%
CC(=O)c1ccc(NC(=O)NC2CCCc3ccccc32)cc1 (centres undefined)	-11%	1	-6%	4	-17%
COc1cc(/C=C(/C#N)C(=O)NCCc2c[nH]c3ccccc23)ccc1OCc1ccccc1F	17%	-4	?	-11	?
Cc1c(CNCCc2ccc(Cl)cc2)c(C(=O)O)c(C)n1-c1ccccc1	2%	-2	12%	26	12µM*
O=C(OCc1ccccc1)N1CCc2ccccc21	-29%	43*	212%	82*	?
CN(C)CN1C(=O)S/C(=C2/C(=O)N(CN(C)C)c3ccccc32)C1=O	0%	/	/	/	/
COc1ccc(C(=O)CN2C(=O)NC(C)(c3ccccc3)C2=O)cc1OC (centres undefined)	6%	-1	-11%	-11	0%
O=C(c1cc(F)ccc1F)C1CCCN(C(=O)CCc2cnccn2)C1 (centres undefined)	-2%	-1	0%	-37	55%
NC(=O)CCn1c(C(=O)c2ccc(Cl)cc2)c2ccccc2[n+]1[O-]	3%	-1	39%	-2	-27%
COc1ccc(CCn2c(=N)c(C(=O)NC3CCCC3)cc3c(=O)n4ccccc4nc32)cc1OC	-7%	0	4.1µM*	2	3.3µM*
CCCCC(CCC(=O)Nc1ccn(-c2ccccc2)n1)C(=O)O (centres undefined)	3%	-2	8%	-5	6%
CCN(CC(=O)Nc1cc(Cl)ccc1OC)CC(=O)NC1CCS(=O)(=O)C1 (centres undefined)	-44%	-5	-10%	-8	5%
O=C(Nc1ccc2c(c1)OCO2)Nc1ccc(Br)cn1	0%	37*	147%	83*	/
Cc1ccc(/C(N)=N/OC(=O)Cc2cccs2)cc1	6%	50*	232%	143*	163%
O=C(Nc1ccc2c(c1)OCO2)c1cn(Cc2ccc(F)cc2)nn1	0%	18	39%	42*	?
Cc1ccc2c(c1)nnn2C1CCN(CC(=O)N(c2ccccc2)c2ccccc2)CC1	-5%	-1	6.6µM*	-4	12µM*
CC(C)c1ccc(OC(=O)c2ccc3c(=O)n4c(nc3c2)CCC4)cc1	/	/	8%	/	-9%
